Among the data in article PMC7862700, “An all-to-all approach to the identification of sequence-specific readers for epigenetic DNA modifications on cytosine” are binding signal values, retold here.

Assay in all cases: DAPPL (digital affinity profiling via proximity ligation, sequencing); 10 mM Tris-HCl pH 7.5, 50 mM NaCl, 1 mM DTT, 4% glycerol, room temperature, 30 min; GST-TFs on glutathione beads, 16-mer random dsDNA library, 0.1% formaldehyde crosslink after washing; high values mean tight binding
What all share (settings): protein: recombinant; tags: N-terminal GST; dsDNA, one strand shown

One assay deals with T1, ERF (Homo sapiens, UniProt P50548 1-548).
T1 sequence: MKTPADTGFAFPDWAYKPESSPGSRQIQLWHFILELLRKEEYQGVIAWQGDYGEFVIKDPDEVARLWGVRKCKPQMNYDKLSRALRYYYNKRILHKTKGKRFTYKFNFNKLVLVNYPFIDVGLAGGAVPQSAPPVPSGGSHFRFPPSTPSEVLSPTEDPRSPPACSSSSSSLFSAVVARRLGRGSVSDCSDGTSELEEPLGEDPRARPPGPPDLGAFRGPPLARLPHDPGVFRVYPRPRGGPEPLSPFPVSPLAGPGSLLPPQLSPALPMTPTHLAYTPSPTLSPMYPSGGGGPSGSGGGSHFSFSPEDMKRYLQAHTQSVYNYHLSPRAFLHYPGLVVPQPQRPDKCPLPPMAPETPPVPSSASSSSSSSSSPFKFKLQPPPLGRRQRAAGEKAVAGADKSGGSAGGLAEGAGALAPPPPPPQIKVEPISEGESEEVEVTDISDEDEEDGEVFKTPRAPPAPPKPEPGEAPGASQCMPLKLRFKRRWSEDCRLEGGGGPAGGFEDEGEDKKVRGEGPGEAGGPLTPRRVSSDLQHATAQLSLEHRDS
A digest of the protocol: (§1)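 Binding signal is defined as a hexamer's read frequency for one factor over its frequency for the tag-only sample. To obtain reads, GST-fused human transcription factors were expressed in yeast, captured on glutathione beads, barcoded with DNA and pooled with that sample. Pools met 200 nmole of a 16-mer random double-stranded DNA library in Tris/NaCl/DTT/glycerol buffer for 30 min at room temperature before washing, 0.1% formaldehyde crosslinking, proximity ligation (BsaI/T4 ligase, 1 h, 37 °C), PCR and Illumina NextSeq500 sequencing.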

The next assay addresses T2, ETV3L (Homo sapiens, UniProt Q6ZN32 1-361).
T2 sequence: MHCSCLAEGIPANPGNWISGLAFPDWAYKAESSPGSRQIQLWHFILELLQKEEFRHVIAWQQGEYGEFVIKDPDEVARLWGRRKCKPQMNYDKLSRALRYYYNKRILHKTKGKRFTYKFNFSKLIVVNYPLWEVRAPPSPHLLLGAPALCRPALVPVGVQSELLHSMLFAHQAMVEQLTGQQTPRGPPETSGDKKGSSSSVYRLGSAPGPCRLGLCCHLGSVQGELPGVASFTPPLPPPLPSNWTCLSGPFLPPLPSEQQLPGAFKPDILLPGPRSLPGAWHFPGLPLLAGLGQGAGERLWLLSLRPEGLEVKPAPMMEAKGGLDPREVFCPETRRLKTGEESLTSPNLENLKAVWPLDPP
Put shortly: as §1

The target in another assay is T3, ETS2 (Homo sapiens, UniProt P15036 1-469).
T3 sequence: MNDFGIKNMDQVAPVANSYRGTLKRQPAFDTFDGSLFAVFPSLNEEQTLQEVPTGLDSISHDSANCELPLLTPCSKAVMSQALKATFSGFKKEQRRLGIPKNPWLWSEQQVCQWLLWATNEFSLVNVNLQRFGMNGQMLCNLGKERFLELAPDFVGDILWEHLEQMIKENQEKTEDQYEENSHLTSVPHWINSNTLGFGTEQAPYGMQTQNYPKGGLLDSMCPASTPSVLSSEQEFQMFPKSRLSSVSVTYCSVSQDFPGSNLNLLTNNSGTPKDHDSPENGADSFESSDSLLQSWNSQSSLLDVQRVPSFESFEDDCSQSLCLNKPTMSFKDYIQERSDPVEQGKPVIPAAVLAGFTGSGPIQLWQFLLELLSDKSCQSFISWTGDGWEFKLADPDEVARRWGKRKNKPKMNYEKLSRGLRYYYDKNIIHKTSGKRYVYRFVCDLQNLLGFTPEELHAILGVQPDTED
Put shortly: as §1

For another assay, the target named is T4, SPDEF (Homo sapiens, UniProt O95238 1-335).
T4 sequence: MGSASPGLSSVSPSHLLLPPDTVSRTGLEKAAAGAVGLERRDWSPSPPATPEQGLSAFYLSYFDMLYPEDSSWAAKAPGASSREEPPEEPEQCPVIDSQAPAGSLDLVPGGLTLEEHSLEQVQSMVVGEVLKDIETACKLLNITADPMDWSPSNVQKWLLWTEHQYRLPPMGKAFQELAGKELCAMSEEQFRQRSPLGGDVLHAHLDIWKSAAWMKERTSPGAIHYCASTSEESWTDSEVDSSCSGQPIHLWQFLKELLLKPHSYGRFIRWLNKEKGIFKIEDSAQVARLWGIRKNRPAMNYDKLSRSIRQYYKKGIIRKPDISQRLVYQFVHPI
A digest of the protocol:
as §1

For the next assay, the target named is T5, ETV7 (Homo sapiens, UniProt Q9Y603 1-341).
T5 sequence: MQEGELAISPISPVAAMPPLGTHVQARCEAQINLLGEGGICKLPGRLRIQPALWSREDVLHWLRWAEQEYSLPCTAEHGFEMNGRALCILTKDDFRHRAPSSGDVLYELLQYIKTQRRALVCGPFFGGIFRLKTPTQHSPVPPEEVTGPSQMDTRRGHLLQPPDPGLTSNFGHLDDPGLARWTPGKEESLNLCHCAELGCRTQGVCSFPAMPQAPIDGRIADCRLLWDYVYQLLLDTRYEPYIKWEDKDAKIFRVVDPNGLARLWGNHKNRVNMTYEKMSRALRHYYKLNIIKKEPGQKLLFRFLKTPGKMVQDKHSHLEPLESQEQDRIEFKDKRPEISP
Put shortly: as §1

A further assay deals with T6, ELF5 (Homo sapiens, UniProt Q9UKW6-2 1-255).
T6 sequence: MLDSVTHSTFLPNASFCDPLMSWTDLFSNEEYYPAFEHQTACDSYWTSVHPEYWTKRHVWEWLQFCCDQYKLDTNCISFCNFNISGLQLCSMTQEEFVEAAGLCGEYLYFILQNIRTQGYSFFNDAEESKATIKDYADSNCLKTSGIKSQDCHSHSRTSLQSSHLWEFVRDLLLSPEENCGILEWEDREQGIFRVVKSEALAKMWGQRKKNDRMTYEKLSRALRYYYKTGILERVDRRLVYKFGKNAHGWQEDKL
A digest of the protocol:
as §1

A further assay concerns the target T7, ETV3 (Homo sapiens, UniProt P41162-2 1-143).
T7 sequence: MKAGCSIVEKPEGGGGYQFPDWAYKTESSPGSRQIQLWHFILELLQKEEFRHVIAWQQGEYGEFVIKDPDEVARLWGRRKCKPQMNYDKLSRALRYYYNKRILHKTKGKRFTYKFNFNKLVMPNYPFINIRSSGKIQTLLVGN
A digest of the protocol: as §1

For a further assay, the target named is ETV6 (Homo sapiens, UniProt P41212 1-452). Put shortly: as §1
Chain of ETV6 (P41212 whole entry): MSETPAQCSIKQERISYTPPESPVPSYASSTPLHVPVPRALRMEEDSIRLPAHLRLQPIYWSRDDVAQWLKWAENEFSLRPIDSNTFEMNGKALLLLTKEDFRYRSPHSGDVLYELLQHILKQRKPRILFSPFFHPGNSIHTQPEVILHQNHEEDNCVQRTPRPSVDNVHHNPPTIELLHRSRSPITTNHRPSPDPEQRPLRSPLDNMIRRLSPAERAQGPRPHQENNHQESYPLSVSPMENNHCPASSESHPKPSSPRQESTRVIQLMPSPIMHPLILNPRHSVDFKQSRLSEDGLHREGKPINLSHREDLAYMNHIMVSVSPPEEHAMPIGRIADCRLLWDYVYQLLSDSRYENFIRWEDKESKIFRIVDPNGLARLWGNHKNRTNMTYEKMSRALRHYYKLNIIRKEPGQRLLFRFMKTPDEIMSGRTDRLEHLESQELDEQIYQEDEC

Take GTATGC: the binding signal in the assay with ERF is 1.05 fold enrichment (6-mer frequency, TF over GST control); with ETV3L, 1.23 fold enrichment (6-mer frequency, TF over GST control); with ETS2 it was 1.24 fold enrichment (6-mer frequency, TF over GST control); with SPDEF, 1.18 fold enrichment (6-mer frequency, TF over GST control); in the assay with ETV7, 1.27 fold enrichment (6-mer frequency, TF over GST control); with ELF5, 1.11 fold enrichment (6-mer frequency, TF over GST control). In addition, the binding signal with ETV3 was 1.24 fold enrichment (6-mer frequency, TF over GST control); with ETV6 it was 1.09 fold enrichment (6-mer frequency, TF over GST control).
As for ACCCCC, the binding signal with ERF is 1.08 fold enrichment (6-mer frequency, TF over GST control); in the assay with ETV3L, 1.16 fold enrichment (6-mer frequency, TF over GST control); with ETS2, 1.15 fold enrichment (6-mer frequency, TF over GST control); with SPDEF it was 1.1 fold enrichment (6-mer frequency, TF over GST control); with ETV7 it was 1.08 fold enrichment (6-mer frequency, TF over GST control); in the assay with ELF5, 1.12 fold enrichment (6-mer frequency, TF over GST control). In addition, the binding signal is 1.21 fold enrichment (6-mer frequency, TF over GST control) with ETV3 and 1.06 fold enrichment (6-mer frequency, TF over GST control) in the assay with ETV6.
For the sequence ACAACA, the binding signal with ERF is 1.31 fold enrichment (6-mer frequency, TF over GST control); with ETV3L it was 1.17 fold enrichment (6-mer frequency, TF over GST control); with ETS2 it was 1.18 fold enrichment (6-mer frequency, TF over GST control); with SPDEF, 1.19 fold enrichment (6-mer frequency, TF over GST control); with ETV7 it was 1.23 fold enrichment (6-mer frequency, TF over GST control); in the assay with ELF5, 1.22 fold enrichment (6-mer frequency, TF over GST control). In addition, the binding signal with ETV3 was 1.27 fold enrichment (6-mer frequency, TF over GST control); in the assay with ETV6 it was 1.29 fold enrichment (6-mer frequency, TF over GST control).
As for CTAAGC, the binding signal with ERF was 1.14 fold enrichment (6-mer frequency, TF over GST control); in the assay with ETV3L, 1.09 fold enrichment (6-mer frequency, TF over GST control); in the assay with ETS2, 1.15 fold enrichment (6-mer frequency, TF over GST control); with SPDEF it was 1.06 fold enrichment (6-mer frequency, TF over GST control); with ETV7, 1.04 fold enrichment (6-mer frequency, TF over GST control); with ELF5, 1.07 fold enrichment (6-mer frequency, TF over GST control). The binding signal was 1.07 fold enrichment (6-mer frequency, TF over GST control) with ETV3 and 1.08 fold enrichment (6-mer frequency, TF over GST control) with ETV6.
Take GCCCCT: the binding signal with ERF is 1.27 fold enrichment (6-mer frequency, TF over GST control); in the assay with ETV3L it was 1.3 fold enrichment (6-mer frequency, TF over GST control); with ETS2 it was 1.27 fold enrichment (6-mer frequency, TF over GST control); in the assay with SPDEF it was 1.37 fold enrichment (6-mer frequency, TF over GST control); in the assay with ETV7, 1.22 fold enrichment (6-mer frequency, TF over GST control); with ELF5 it was 1.2 fold enrichment (6-mer frequency, TF over GST control). Besides, the binding signal with ETV3 is 1.23 fold enrichment (6-mer frequency, TF over GST control); with ETV6, 1.23 fold enrichment (6-mer frequency, TF over GST control).
In the case of TCTGAC, the binding signal in the assay with ERF is 1.21 fold enrichment (6-mer frequency, TF over GST control); with ETV3L, 1.04 fold enrichment (6-mer frequency, TF over GST control); with ETS2, 1.2 fold enrichment (6-mer frequency, TF over GST control); in the assay with SPDEF, 1.14 fold enrichment (6-mer frequency, TF over GST control); in the assay with ETV7, 1.22 fold enrichment (6-mer frequency, TF over GST control); in the assay with ELF5 it was 1.2 fold enrichment (6-mer frequency, TF over GST control). For the same sequence, the binding signal with ETV3 was 1.18 fold enrichment (6-mer frequency, TF over GST control); with ETV6, 1.27 fold enrichment (6-mer frequency, TF over GST control).
For CCACAT, the binding signal in the assay with ERF is 1.28 fold enrichment (6-mer frequency, TF over GST control); with ETV3L, 1.15 fold enrichment (6-mer frequency, TF over GST control); with ETS2, 1.2 fold enrichment (6-mer frequency, TF over GST control); with SPDEF, 1.22 fold enrichment (6-mer frequency, TF over GST control); with ETV7 it was 1.05 fold enrichment (6-mer frequency, TF over GST control); with ELF5 it was 1.15 fold enrichment (6-mer frequency, TF over GST control). The binding signal with ETV3 is 1.17 fold enrichment (6-mer frequency, TF over GST control); with ETV6, 1.2 fold enrichment (6-mer frequency, TF over GST control).
ACATCA: the binding signal is 1.13 fold enrichment (6-mer frequency, TF over GST control) with ERF; 1.08 fold enrichment (6-mer frequency, TF over GST control) with ETV3L; 1.11 fold enrichment (6-mer frequency, TF over GST control) in the assay with ETS2; 1.07 fold enrichment (6-mer frequency, TF over GST control) with SPDEF; 1.1 fold enrichment (6-mer frequency, TF over GST control) with ETV7; 1.07 fold enrichment (6-mer frequency, TF over GST control) in the assay with ELF5. Besides, the binding signal was 1.14 fold enrichment (6-mer frequency, TF over GST control) with ETV3 and 1.16 fold enrichment (6-mer frequency, TF over GST control) in the assay with ETV6.
